Compound activity deposited in PubChem BioAssay by Broad Institute.
C diff growth: C. difficile growth inhibitors, primary screen, HTS; Clostridium difficile clinical isolate growth, OD600, 24 h; active compounds read low; growth activity, negative = inhibition, % at 16 µg/mL (by protocol); 0.25% of 86,000 active; AID 1259249, 2017;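 active = mean growth activity at or below -80% and every replicate also at or below -80%; inconclusive = mean at or below -80% but some replicate above -80%; inactive = mean growth activity above -80%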
T cruzi growth-1: T. cruzi intracellular proliferation inhibitors, primary screen, cell-based, beta-gal Tulahuen parasites, NIH3T3 host, luminescence; T. cruzi beta-gal in NIH3T3, GalScreen luminescence, 90 h; inhibition, % at 8.34 µM; AID 624255, 2012; 5.9% of 77,000 active;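 active = mean inhibition above about 93%, with at least 55% of replicates each passing it, limit read from the data, passing the limit was not always enough; inconclusive = only one of those two conditions holds; inactive = neither condition holds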
Pf Dd2 inh: P. falciparum Dd2 growth inhibitors, primary screen, SYBR Green fluorescence, single dose replicates. AID 1159554, 2015. activity change, % at 10 µM. 2.3% of 94,000 active. 72 h; active compounds read low; in the data active = activity change below about -80%; inconclusive = no clear call, values can overlap the other calls
T cruzi growth-2: T. cruzi intracellular proliferation inhibitors, confirmation, cell-based, NIH3T3 host, beta-gal parasite, luminescence, cherry-pick; shares compounds with T cruzi growth-1; T. cruzi beta-gal in NIH3T3, GalScreen luminescence, 90 h; AID 651739, 2012; inhibition, % at 8.35 µM; 72% of 5,600 active;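 active = mean replicate inhibition above about 95% and at least 55% of replicates individually reaching it, limit read from the data; inconclusive = only one of the two criteria is met; inactive = neither criterion is met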
T cruzi growth-3: inhibitors of intracellular T. cruzi replication, confirmation, NIH3T3 host cells, beta-gal parasites, cherry-pick, set 2; AID 651740, 2012; shares compounds with T cruzi growth-1; inhibition, % at 2.09 µM; T. cruzi beta-gal in NIH3T3, GalScreen luminescence, 90 h; 21% of 5,600 active;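 active = mean inhibition above about 95%, with at least 55% of replicates also reaching it, limit read from the data; inconclusive = meets just one of the two conditions; inactive = meets neither condition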
NIH3T3 tox: cytotoxicity in mouse NIH/3T3 fibroblasts, confirmation, cytotoxicity control for T. cruzi proliferation inhibitor project, cell-based, cherry-pick, single point; shares compounds with T cruzi growth-1; NIH/3T3 viability, CellTiter-Glo ATP luminescence, 90 h; cytotoxicity (signal decrease), % at 8.35 µM; 14% of 5,600 active; AID 651742, 2012;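 active = mean signal decrease across replicates above about 35% based on untreated-well scatter, with enough replicates individually passing, limit read from the data; inconclusive = no rule stated though some were filed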
NIH3T3 tox 2: NIH/3T3 fibroblast cytotoxicity, confirmation, cytotoxicity control, cell-based, cherry-pick, single point, set 2 | 56% of 5,600 active | NIH/3T3 viability, CellTiter-Glo ATP luminescence, 90 h | AID 651744, 2012 | inhibition, % at 24.9 µM | shares compounds with T cruzi growth-1;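 active = mean loss of cell viability signal at or above a set limit, and enough replicates individually reaching it; inconclusive = meets only the mean limit or only the replicate share; inactive = meets neither condition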
Each line names hits and unclear results; the compound was inactive in the other large screens (follow-up assays come after a bar, where shown). Only some compounds are listed: those with a hit (about 6.7% of all), similar ones and a draw of the others.

CC(C)NC(=O)N(C)C[C@@H]1Oc2cc(C#Cc3ccccn3)ccc2S(=O)(=O)N([C@H](C)CO)C[C@@H]1C	none
CC(C)CC#Cc1ccc2c(c1)O[C@@H](CN(C)C(=O)C1CC1)[C@H](C)CN([C@@H](C)CO)S2(=O)=O	T cruzi growth-1 104.2 (no result: C diff growth) | T cruzi growth-2 103.8 | T cruzi growth-3 inactive | NIH3T3 tox inactive | NIH3T3 tox 2 54.9
CC(C)CC#Cc1ccc2c(c1)O[C@@H](CN(C)C(=O)NC1CCCC1)[C@@H](C)CN([C@H](C)CO)S2(=O)=O	T cruzi growth-1 119 | T cruzi growth-2 106 | T cruzi growth-3 inactive | NIH3T3 tox inactive | NIH3T3 tox 2 102
CCC(=O)N1CC[C@@H]2[C@H]1c1cc(-c3ccc(OC)cc3)ccc1N(C)[C@H]2CO	none
C/C=C/c1ccc([C@H]2[C@@H](CO)N(c3nc(CC)cs3)[C@H]2CNC(C)C)cc1	T cruzi growth-1 98 | T cruzi growth-2 98 | T cruzi growth-3 inactive | NIH3T3 tox inactive | NIH3T3 tox 2 103
O=C(NCCc1ccccc1)[C@H]1[C@H](CO)[C@H]2Cn3c(cccc3=O)[C@@H]1N2C(=O)C1CCC1	T cruzi growth-1 99 | T cruzi growth-2 inactive | T cruzi growth-3 inactive | NIH3T3 tox inactive | NIH3T3 tox 2 inactive
CC(C)C#Cc1ccc2c(c1)O[C@@H](CN(C)CC1CCOCC1)[C@@H](C)CN([C@H](C)CO)S2(=O)=O	none
CS(=O)(=O)N1CCCCN2[C@H](C1)[C@@H](c1ccc(C#Cc3ccccn3)cc1)[C@@H]2CO	T cruzi growth-1 103.9 | T cruzi growth-2 111.8 | T cruzi growth-3 inactive | NIH3T3 tox inactive | NIH3T3 tox 2 inactive
CO[C@@H]1CN(C)C(=O)c2cc(NS(C)(=O)=O)ccc2OC[C@H](C)N(Cc2ccccn2)C[C@H]1C	none (no result: C diff growth, Pf Dd2 inh)
CN1C(=O)c2cc(NC(=O)C3CCOCC3)ccc2OC[C@H]2O[C@@H](CC(=O)NCC3CC3)CC[C@H]21	none
O=C(Nc1cc(F)ccc1F)N1CC(=O)N2[C@H](CO)[C@H](c3ccc(C#CC4CCCC4)cc3)[C@@H]2C1	none (no result: T cruzi growth-1)
COc1ccccc1-c1cnc2c(c1)C(=O)N([C@H](C)CO)C[C@H](C)[C@H](CN(C)C(C)=O)O2	T cruzi growth-1 inconclusive | T cruzi growth-2 inactive | T cruzi growth-3 inactive | NIH3T3 tox inactive | NIH3T3 tox 2 inactive
O=C(NC1CCCC1)N1CC(=O)N2[C@@H](CO)[C@H](c3ccc(-c4cccnc4)cc3)[C@@H]2C1	none (no result: T cruzi growth-1)
O=C(C1CCOCC1)N1CC[C@H]2[C@H](CO)Nc3ccc(-c4cccc(F)c4)cc3[C@H]21	none
C[C@@H]1CN([C@@H](C)CO)C(=O)c2cc(NC(=O)CCCCCC(=O)Nc3ccccc3N)ccc2O[C@@H]1CN(C)Cc1ccncc1	none (no result: T cruzi growth-1)
Cn1cnc(S(=O)(=O)N2CCCCN3[C@H](CO)[C@H](c4ccc(C#CC5CCCC5)cc4)[C@@H]3C2)c1	T cruzi growth-1 107 | T cruzi growth-2 inconclusive | T cruzi growth-3 inactive | NIH3T3 tox inactive | NIH3T3 tox 2 33
O=C(C[C@H]1CC[C@@H]2[C@H](COC[C@@H](O)CN2C(=O)Nc2ccc(C(F)(F)F)cc2)O1)NCC1CC1	none (no result: C diff growth)
